Rows were chosen to be rich in hits. Some 1.6% of all compounds tested hit in one or more screens of this group.
Imprint erasure = inducers of genomic imprint erasure in mouse ES cells; mouse ES Peg3-LacZ reporter, beta-gal luminescence, 40 h; Potency, µM (highest dose often 60.7 µM), inactives show at the highest dose activity change, positive = activation, most hits filed as activators; hit rate 0.02% among 110,000
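Each well holds 300 Peg3LacZ-Neo (maternal) female ES cells incubated 40 h at 37C, 5% CO2. LacZ is measured by BetaGlo luminescence, with AC50 and maximum efficacy derived from dose-response curves.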
p53ts 39C tox = cytotoxicity in p53ts cells at nonpermissive temperature; H1299-p53A138V viability at 39C, ATP luminescence, 24 h; Potency, µM (titrated, usually from 46.1 µM), for inactives: at the top dose activity change, negative = cell killing, usual class: cytotoxic; hit rate 1.5% among 130,000; further: on the % scale 0 is the no-effect control and ±100 the full control effect; nearly all actives have a fitted effect of over 55% in size
p53ts 32C kill = p53ts cell cytotoxicity, permissive temperature; AID 924; Potency, µM (titrated, usually from 46.1 µM), inactives show at the top dose activity change, negative = cytotoxicity, most hits filed as cytotoxic; hit rate 0.93% among 130,000; H1299-p53A138V at 32C, ATP luminescence viability, 24 h;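 further: 0% = DMSO and -100% = full killing by reference compound; nearly all actives have a fitted effect of over 55% in size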
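ATP-content luminescence (ATPlite) read-out after 24 h compound exposure at 32C in H1299-p53A138V cells (600/well). Tested up to 46 uM. Normalized to DMSO (0%) and 100 uM tamoxifen (100% killing); Hill-fit AC50.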
An asterisk follows results filed as active; ? = inconclusive; / = not tested or not shown; ! = repeats disagree; [ ] = remark or other dose. The call rests on the fitted dose curve; in most records, active means well fitted curve in the direction sought with a large enough effect; inconclusive means small, poorly fitted or top-dose-only effect, or another doubt; inactive means no such curve, though single readings can be large; an effect the other way counts as inactive or inconclusive. Potency means the concentration at half of the fitted maximal effect.

SMILES	Imprint erasure	p53ts 39C tox	p53ts 32C kill
COc1ccccc1NC(=O)CC1Sc2ccc(C(F)(F)F)cc2NC1=O (centres undefined)	-8%[10.9 µM]	-6%	-15%
COc1ccccc1O	0%	-6%	?
CCOc1ccc(N(C)S(=O)(=O)c2c(C(=O)N3CCC(C)CC3)c(C)n(C)c2C)cc1	-15%[10.9 µM]	14%	13%
CCOc1ccccc1N1CC(c2nc3ccccc3n2CCCCOc2cc(C)ccc2C)CC1=O (centres undefined)	-8%[10.9 µM]	?	?
C/C(=N/Nc1ccc2ccccc2n1)c1ccccc1O	-56%[10.9 µM]	2.5µM*	3.2µM*
COc1ccc(C(=O)NC(c2ccccc2Cl)c2cc(Cl)c3cccnc3c2O)cc1 (centres undefined)	-21%[10.9 µM]	2.5µM*	-9%
Cc1ccc(-c2nc3cc(NC(=O)C(C)C)ccc3o2)cc1	-65%	?	?
CCOC(=O)c1c(C)[nH]c(C)c1S(=O)(=O)NCC(=O)Nc1cccc(Cl)c1	-4%[10.9 µM]	-22%	0%
CCCOc1ccc(-c2nn(-c3ccccc3)cc2C2NC(=O)NC(C)=C2C(=O)OC(C)C)cc1 (centres undefined)	-10%[10.9 µM]	19%	10%
CCOc1ccccc1NC(=O)CN1C(=O)COc2ccc(S(=O)(=O)N3CCCCCC3)cc21	-5%[10.9 µM]	-17%	-1%
CSc1nc2c(sc3ccccc32)c(=O)n1Cc1ccc(C)cc1	-15%[10.9 µM]	-17%	-6%
CC(C)c1ccc2c(c1)CC[C@H]1[C@](C)(CN)CCC[C@]21C	-74%	16µM*	?
COc1ccc(OC)c(NC(=O)c2nc(S(=O)(=O)Cc3ccc(F)cc3)ncc2Cl)c1	-35%[10.9 µM]	10µM*	?
CSc1ccc(CCNC(=O)C(C)n2nc(C)c3sc4ccccc4c3c2=O)cc1 (centres undefined)	-34%[10.9 µM]	10µM*	10µM*
OCc1cc([C@@H](O)CNCCCCCCOCCCCc2ccccc2)ccc1O	-16%	13µM*	-2%
Cc1ccc(C)c(N2CCN(C(=O)c3cc4ccc5cccnc5c4[nH]3)CC2)c1	-7%[10.9 µM]	1%	-4%
COc1ccc2nc(NC(=O)c3nc(S(=O)(=O)Cc4ccc(C)cc4)ncc3Cl)sc2c1	-18%[10.9 µM]	6.3µM*	?
CCN(CC)[C@@H](C)CN1c2ccccc2Sc2ccccc21	-6%[16.8 µM]	-4%[20.6 µM]	-9%[20.6 µM]
Clc1ccccc1Cc1cn2cc(-c3ccccc3)nc2s1	-19%[10.9 µM]	3.2µM*	?
Cc1ccccc1-c1nnc2c3ccccc3c(C)nn12	/	18%	10%
Clc1ccc(CSc2nc3ncccc3[nH]2)cc1	-28%[10.9 µM]	10µM*	13µM*
Cc1ccc(Cl)cc1N(C)C(=O)c1cc2ccc3cccnc3c2[nH]1	17%[10.9 µM]	25µM*	19%
C=CCn1c(/N=C/c2ccc(N(C)C)cc2)nc2ccccc21	-10%	-6%	10%
COc1ccc(CCNC(=O)c2oc(=O)c3ccccc3c2-c2ccccc2)cc1OC	-8%[10.9 µM]	-13%	-3%
CC1CCN(S(=O)(=O)c2cc(C(=O)NCc3ccccc3)n(C)c2)CC1	-11%[10.9 µM]	10%	-2%
SMILES	Imprint erasure	p53ts 39C tox	p53ts 32C kill
CC(=O)N1c2ccccc2CC1C(=O)N1CCN(c2cccc(C)c2C)CC1 (centres undefined)	-7%[10.9 µM]	-19%	4%
Cc1cc(C)c2c(NC(=O)c3ccccc3Cl)c(C(=O)NCc3ccc(Cl)cc3)sc2n1	-10%[10.9 µM]	2.5µM*	?
CCCCCOC(=O)c1[nH]c2c(c1C)C(=O)C(C(=O)OC)C(C)C2 (centres undefined)	2%	-9%	-11%
Cc1c(/C=C/C(=O)c2ccc(Cl)s2)cnn1C	/	-4%	-3%
O=C(NCCN1CCOCC1)c1cc2ccccc2o1	/	-2%	-2%
Cn1ccc2cc(S(=O)(=O)N3CCC(C(=O)NCCc4ccccc4)CC3)ccc21	-6%[10.9 µM]	-18%	-6%
O=C(Nc1ccc(Cl)cc1)C1CCCN(S(=O)(=O)c2ccc3[nH]c(=O)ccc3c2)C1 (centres undefined)	?	2%	-22%
Cc1ccc(Nc2nc(N)nc(N)c2S(=O)(=O)c2ccccc2)cc1	-16%[10.9 µM]	13%	24%
COc1ccc(Nc2cc(C(=O)NCCCN(C)C3CCCCC3)c3ccccc3n2)cc1	-12%[10.9 µM]	13µM*	-5%
CCc1cccc(C)c1NC(=O)Cn1ccn(-c2ccc(F)cc2)c(=O)c1=O	9%[10.9 µM]	9%	0%
S=C(c1nc2ccccc2[nH]1)N1CCOCC1	/	3%	-7%
CCc1ccccc1NC(=O)Cn1c(=O)n(CCc2ccccc2)c(=O)c2sc3ccccc3c21	-12%[10.9 µM]	10µM*	-12%
CC1=C(c2ccc(C(C)C)cc2)S(=O)(=O)N=C1N1CCC(C(=O)Nc2ccc(C)cc2)CC1	-22%[10.9 µM]	13µM*	?
CC(=O)c1nc2ccccc2n1S(=O)(=O)c1ccc(Cl)cc1	-20%	6%	6%
Cc1ccc(Nc2nnc(SCC(=O)Nc3cccc(S(=O)(=O)N4CCCCC4)c3)s2)cc1	/	11µM*	-20%
COc1ccc(-c2nn3c(-c4ccccc4C)nnc3c3ccccc23)cc1	5%[10.9 µM]	10µM*	25%
CCCCc1nn2c(=O)cc(COC(=O)c3ccc(NC(=O)CCc4ccccc4)cc3)nc2s1	-3%[10.9 µM]	-6%	9%
CCOc1ccc(-c2cc(C(=O)N3CCN(c4ccccn4)CC3)c3ccccc3n2)cc1	-17%	?	2.5µM*
Cc1ccc(C)c(NC(=O)Cn2nnc(C(=O)NCc3ccccc3Cl)c2N)c1	12%[10.9 µM]	12%	4%
O=S1(=O)C=C(Sc2nc3cc(Cl)ccc3o2)c2ccccc21	-37%	20µM*	10µM*
CCCSc1nnc2c(n1)OC(CC)N(C(C)=O)c1ccccc1-2 (centres undefined)	-6%[10.9 µM]	1%	0%
Cc1cccc(OCC(=O)Nc2ccc(OCc3cc(=O)n4cc(C)ccc4n3)cc2)c1	2%[10.9 µM]	-5%	12%
C=CC(C1=CC(=O)C(OC)=CC1=O)c1ccccc1 (centres undefined)	-50%	100%	13µM*
COC(=O)c1ccc(CSc2nnc(N)s2)cc1	-32%	-12%	-8%
CCCOc1ccc(C(=O)Nc2ccc3nn(-c4ccc(OC)c(Cl)c4)nc3c2)cc1	-4%[10.9 µM]	6%	2%
SMILES	Imprint erasure	p53ts 39C tox	p53ts 32C kill
O=C(c1cccs1)N1CCC(Cc2ccccc2)CC1	/	-4%	-2%
COc1ccc(OC)c(CCNC(=O)c2nc(-c3ccc(Cl)cc3)n3c2CCCCC3)c1	/	/	22%
N#C/C(=C/c1ccc(N2CCOCC2)o1)c1nc2ccccc2[nH]1	/	?	16µM*
COc1ccc(CCNC(=O)Cn2c(=O)c3cccn3c3ccccc32)cc1OC	-3%[10.9 µM]	16µM*	-21%
CCCCOc1cccc(C(=O)N(Cc2cccs2)c2ccc(OC)cc2)c1	-17%[10.9 µM]	-15%	-7%
CCCC(=O)Nc1cccc(-c2nc3ccccc3o2)c1	-14%	5%	2%
c1ccc(-c2cccc(N3CC[C@@]4(CCCNC4)C3)c2)cc1	/	16µM*	?
CCN(CC(=O)Nc1ccc2c(c1)OCCO2)CC(=O)Nc1cc(C)on1	-14%	-12%	0%
